A selection follows.
aSyn UTR act: Activators via SNCA 5'UTR binding, MLPCN. alpha-synuclein 5'UTR reporter, activators screen. activity score, % (tested at 7.5 µM), hits read low. actives 7.1% (n = 300,000); in the data active means activity score below about -60%
Of the large screens only hits and unclear results are named; the others gave an inactive call.

O=C1C(Cl)=C(NCc2cccnc2)C(=O)c2ccccc21	aSyn UTR act -141
CCc1c(C)sc(NC(=O)c2cc(C)on2)c1C#N	aSyn UTR act -103.2
O=C(Nc1ccc(CN2CCCCC2)cc1)c1c(F)c(F)c(F)c(F)c1F	aSyn UTR act -63
COc1ccc(N/N=C(\C#N)C(=N)N2CCCCC2)cc1	aSyn UTR act -82.3
Cc1ccc(OCC(=O)Nc2cccc(O)c2)cc1C	aSyn UTR act -172
COc1cc(OC)cc(C(=O)Nc2cccc(-c3ccc(N4CCOCC4)nn3)c2)c1	aSyn UTR act -85
COc1ccccc1-c1cc(C(=O)NC2CCN(C)CC2)c2ccc(Cl)c(C)c2n1	none
COc1ccc(C2=NN(c3nc(-c4ccc(CNC(C)=O)cc4)cs3)C(c3ccco3)C2)cc1 (stereo not drawn)	aSyn UTR act -77.8
Brc1ccc(-c2nnc(-c3ccccc3)c(N3CCSCC3)n2)cc1	aSyn UTR act -85
COC(=O)c1c(NC(=O)COc2ccc(Cl)cc2)sc2c1CC(C)(C)NC2(C)C	none
CC(c1ccccc1)c1nnc(NC(=O)c2ccc3c(c2)OCO3)s1 (stereo not drawn)	aSyn UTR act -139
O=C(Nc1ccc2nc[nH]c2c1)c1ccco1	aSyn UTR act -74
Cc1nc(COC(=O)c2c(C)nn(-c3ccccc3)c2C)cs1	aSyn UTR act -104.2
COC(=O)c1ccc(C2OCC(C)(C)CO2)cc1	aSyn UTR act -135.4
Clc1cccc(Nc2ncnc3c2cnn3-c2ccccc2)c1	aSyn UTR act -86.3
CC(C)(C)c1ccc(NC(=O)c2c(F)cccc2Cl)cc1	aSyn UTR act -101
COc1ccc(C(=O)Nc2cc(OC)cc(OC)c2)cc1	aSyn UTR act -62
CCc1ccc(-c2cc(C(=O)N3N=C(C(F)F)CC3(O)C(F)F)c3ccccc3n2)cc1 (stereo not drawn)	aSyn UTR act -67.7
Cc1cc(C(=O)Nc2ccc(Cl)cc2)c(C)n1-c1ccccc1	none
COc1ccc(C)cc1NC(=O)c1nnn(Cc2cccc(C(F)(F)F)c2)c1N	none
N#Cc1ccc(-c2ccc(Cl)cc2)nc1SCC(=O)c1cccc(Cl)c1	aSyn UTR act -81.5
C=CCSc1nc2ccccc2n1C(=O)/C=C/c1ccc(OC)c(OC)c1	aSyn UTR act -219.4
Cc1[nH]n(-c2ccccc2)c(=O)c1N=Nc1ccccc1O	none
CCOC(=O)C1(Cc2ccc(OC)cc2)CCN(C(=O)c2ccc3[nH]ccc3c2)CC1	aSyn UTR act -127.1
O=C1C(C=NCc2ccco2)=C(O)c2ccccc21	aSyn UTR act -141
COc1ccc(NC(=O)c2csc3c2CCCC3)cc1	aSyn UTR act -193
CCOC(=O)c1c(C)[nH]c(C(=O)OCc2ccc(F)cc2)c1C	aSyn UTR act -170.0
COCCN=c1scc(-c2cccs2)n1/N=C/c1ccc(O)c(O)c1O	none
Cc1ccc2c(c1)COc1c3ccc(C(=O)N[C@@H](CO)C(C)C)cc3nn1-2	aSyn UTR act -144
Cc1ccc(CNc2nc3ccccc3s2)s1	none
CCCNC(=O)c1cc(-c2ccc3c(c2)OCO3)on1	aSyn UTR act -105
CCOc1ccc(NC(=O)Nc2ccc(Br)cn2)cc1	aSyn UTR act -105
Cc1cccc(C)c1NC(=O)c1c[nH]c2ccccc12	aSyn UTR act -120
COc1ccccc1/C=N/NC(=O)c1nnn(-c2nonc2N)c1-c1cccs1	aSyn UTR act -80
Cc1c(Cl)cccc1N/C(SCC(=O)N1CCCCCC1)=C(/C#N)c1nc2ccccc2s1	aSyn UTR act -66
O=C(Nc1ccc(NC(=O)C2CC2)nc1)c1cccc(F)c1	aSyn UTR act -161
O=[N+]([O-])c1cc(/C=N\Nc2ccccn2)ccc1Cl	aSyn UTR act -91
COc1ccc(C2CC(c3ccccc3)=NN2C(=O)COC(=O)c2cccnc2)cc1 (stereo not drawn)	aSyn UTR act -62
CS(=O)(=O)Nc1ccc(C(=O)Nc2ccc3c(c2)OCCO3)cc1	aSyn UTR act -169
COc1cc2c(c(OC)c1OC)-c1ccc(OC)c(=O)cc1C(NC(C)=O)CC2 (stereo not drawn)	none
CCC(=O)C1CCCN(C(=O)CCc2nnc(C3(c4ccc(Cl)cc4)CCC3)o2)C1 (stereo not drawn)	aSyn UTR act -62
Cc1nnc(NC(=O)c2cc3ccccc3o2)s1	aSyn UTR act -81.5
O=C(Nc1ccc(Br)cc1Cl)c1ccc2c(=O)n3c(nc2c1)CCC3	aSyn UTR act -190
O=C(Nc1ccc(O)cc1)c1ccc(C(=O)c2ccccc2)o1	aSyn UTR act -120.4
COc1cc(/C=C2\COC/C(=C\c3ccc(O)c(OC)c3)C2=O)ccc1O	none
COc1cccc(OC)c1C(=O)NNC(=O)c1cccc(COc2ccc3c(c2)CCC3)c1	aSyn UTR act -90.9
CCCC(=O)Nc1nc(-c2ccccc2)ns1	aSyn UTR act -152.2
C/C(=N\OC(=O)c1cccc(C(F)(F)F)c1)c1sc(-c2ccccc2)nc1C	aSyn UTR act -119
N/C(=N\OC(=O)c1cccc(Br)c1)c1ccncc1	aSyn UTR act -138
Cc1ccc2c(CC(=O)N3CCc4ccccc43)coc2c1	aSyn UTR act -161.4
O=C(Nc1ccc(Cl)c(Cl)c1)N1CC=CCC1	aSyn UTR act -121.6
CCOc1ccccc1/C=N/Nc1ccccc1[N+](=O)[O-]	aSyn UTR act -304
O=C(NCc1ccc(F)cc1)c1cnn2ccccc12	aSyn UTR act -87
CCCOc1ncnc2c1[nH]c1ccc(OC)cc12	aSyn UTR act -130.3
Cc1nn(-c2ccccc2)c2sc(C(=O)N3CCOCC3)cc12	aSyn UTR act -87
COc1ccc(C(=O)/C=C/Nc2ccc([N+](=O)[O-])cc2)cc1	aSyn UTR act -106.4
Cc1ccc(Cn2ccc(=O)c(Cc3c(Cl)cccc3Cl)c2C)cc1	none
COc1ccc(NC(=O)/C=C/c2cccc(F)c2)cn1	aSyn UTR act -196
CC(C)(C)c1csc(NC(=O)C2=COCCO2)n1	aSyn UTR act -107
CSc1ccc(-c2nnn(Cc3ccc(C)cc3)n2)cc1	aSyn UTR act -167.6
Cc1ccc(/C=C2\Sc3ccccc3C2=O)s1	aSyn UTR act -104
CCS(=O)(=O)N1Cc2ccccc2CC1C(=O)Nc1ccc(F)c(F)c1 (stereo not drawn)	aSyn UTR act -88.3
COC(=O)c1cccc(NC(=O)Nc2ccc(Cl)c(Cl)c2)c1	aSyn UTR act -134
CS(=O)c1ccccc1-c1nc(-c2ccc(Cl)cc2)no1 (stereo not drawn)	aSyn UTR act -143.1
CC(=O)c1ccc(N=Nc2ccc(C)cc2)cc1	none
Fc1ccc(-c2nc3ccccc3[nH]2)cc1	aSyn UTR act -96
Cc1ccc(/C=N/NC(=O)c2ccc3c(c2)OCCO3)s1	aSyn UTR act -118
COc1ccc(NC(=O)c2onc(C)c2Cl)cc1	aSyn UTR act -123.6
COc1ccc2c(c1)sc1nc(-c3ccccc3)cn12	none
O=C(Nc1ccc2c(c1)OCCO2)c1cccc(C(=O)Nc2ccc3c(c2)OCCO3)c1	aSyn UTR act -148
c1ccc2nc(-c3ccc4c(c3)OCO4)ccc2c1	aSyn UTR act -81
O=C(Nc1cccc(Cl)c1)Nc1ccccc1C(=O)O	aSyn UTR act -119.7
Cn1c(SCc2ccccc2)nnc1-c1ccc2c(c1)OCO2	aSyn UTR act -192
COc1cc(-c2nc3ccc(N4CCN(C)CC4)cc3[nH]2)cc(OC)c1OC	aSyn UTR act -102
O=C(/C=C/c1ccco1)NC1=NCCS1	aSyn UTR act -108
CCn1cnc2cc(NCc3nc4ccccc4n3C)ccc21	aSyn UTR act -108
COc1ccc(NC(=O)N2CCCCC2)cc1	aSyn UTR act -66
COc1ccccc1OCCNC(=O)c1ccc2c(c1)CCC2	aSyn UTR act -138.0
COc1ccc(NC(=O)C(=O)c2cn(CC(=O)N3CCCC3)c3ccccc23)c(OC)c1	aSyn UTR act -86
CN1CCN(C2=C(Cl)C(=O)N(Cc3ccccc3)C2=O)CC1	aSyn UTR act -119.6
COc1cccc(CCNC(=O)c2ccc(C#N)cc2)c1	aSyn UTR act -63.3
O=C(NCCC1=CCCCC1)c1cnsn1	aSyn UTR act -65

Screens as filed in PubChem.
